From PubChem BioAssay
GPR151 ag = human GPR151 activation; Q8TDV0; PathHunter beta-arrestin GPR151 cells, luminescence; activation, % at 11.2 µM; 650,000 tested, 1% active; in the data active means activation above about 4.9%
MITF inh = inhibitors of human MITF; 650,000 tested, 0.91% active; inhibition, % at 2.6 µM; AlphaScreen MITF homodimerization, bead proximity signal; in the data active means inhibition above about 50%
TEAD-YAP inh = TEAD-YAP interaction inhibition; HEK-TIYL cells, TEAD-Gal4/YAP UAS-luciferase luminescence; inhibition, % at 9.12 µM; 640,000 tested, 1.4% active; AID 1259422; in the data active means inhibition above about 32%
FBW7 act = human FBW7 E3 ligase activation, primary screen | 650,000 tested, 0.13% active | normalized activity (activation), % at 26.1 µM | Q969H0 | AlphaScreen FBW7–phospho-cyclin E peptide binding, activator screen; in the data active means normalized activity above about 1.9%;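 further: purified mutant Fbw7 with reduced substrate affinity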
Target sequence (Q969H0 whole entry, looked up): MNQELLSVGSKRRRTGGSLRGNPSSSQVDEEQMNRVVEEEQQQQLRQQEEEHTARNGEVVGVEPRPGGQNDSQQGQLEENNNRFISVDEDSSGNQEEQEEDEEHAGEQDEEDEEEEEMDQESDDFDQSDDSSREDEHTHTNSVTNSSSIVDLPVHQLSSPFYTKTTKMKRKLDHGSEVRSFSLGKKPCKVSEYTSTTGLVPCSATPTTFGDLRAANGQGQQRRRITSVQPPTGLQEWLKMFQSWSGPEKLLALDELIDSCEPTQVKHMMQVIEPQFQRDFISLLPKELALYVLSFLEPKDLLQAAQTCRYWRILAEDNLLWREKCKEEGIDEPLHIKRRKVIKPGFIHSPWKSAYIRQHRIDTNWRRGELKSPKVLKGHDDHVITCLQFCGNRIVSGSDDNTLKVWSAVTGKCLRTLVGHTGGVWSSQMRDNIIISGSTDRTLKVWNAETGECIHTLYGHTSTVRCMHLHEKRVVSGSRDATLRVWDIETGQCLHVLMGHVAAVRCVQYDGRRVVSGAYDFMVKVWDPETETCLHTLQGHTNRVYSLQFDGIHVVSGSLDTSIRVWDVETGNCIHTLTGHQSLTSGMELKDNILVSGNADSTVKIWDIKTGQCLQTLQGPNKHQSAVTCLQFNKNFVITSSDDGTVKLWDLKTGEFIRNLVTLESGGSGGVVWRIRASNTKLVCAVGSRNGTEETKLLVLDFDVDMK
GPR151 confirm = confirmation of human GPR151 activators; shares compounds with GPR151 ag; 6,700 tested, under 10 active; GPR151 PathHunter beta-arrestin cells, luminescence, 90 min; % of EA-reagent control over plate median; AID 1508609; activation, % at 11.2 µM;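 active means mean percent activation across replicates above the confirmation screen cutoff of 4.91%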
GPR119 counter = counter-screen for GPR151 activators: effect on human GPR119 | shares compounds with GPR151 ag | GPR119 PathHunter beta-arrestin cells, luminescence, 90 min; 0 = compound-well median, 100 = enzyme-acceptor control | activation, % at 11.2 µM | 6,700 tested, 0.3% active | AID 1508611;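 active means mean percent activation in the counterscreen above 29.09%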;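 further: counterscreen on off-target GPR119 to flag nonselective hits from the GPR151 activator screen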
Hits are given with their value; . = inactive; / = no result given; ! = not confirmed by another sample. This is a sample that favours compounds with a hit; in the whole collection about 3.4% have one here.

SMILES	GPR151 ag	MITF inh	TEAD-YAP inh	FBW7 act	GPR151 confirm	GPR119 counter
CC(NS(=O)(=O)c1ccc(OCC(=O)Nc2ccccc2)c(Cl)c1)c1ccccc1 (stereo unspecified)	6.1	.	.	.	.	.
O=C(NC1CCN(C(=O)NCc2ccccc2)CC1)c1cccc(F)c1	5.6	.	.	.	.	.
Cc1cc2ncn(CCC(=O)NC3CCCC3)c2cc1C	.	.	.	.	/	/
CCc1ccc(C2C(C(=O)OC(C)C)=C(C)NC3=C2C(=O)CC(c2cccs2)C3)s1 (stereo unspecified)	.	.	.	.	/	/
COCCCNC(=O)CCCc1cn(C)c2ccccc12	6.6	.	.	.	.	.
COc1ccc(Br)cc1/C=C1\N=C(c2ccco2)OC1=O	.	.	.	.	/	/
Cc1ccc(CNC(=O)c2cc3c(s2)CS(=O)(=O)C3)cc1	5.7	.	.	.	.	.
c1cnc2ccc(Nc3nc(NC4CC4)c4ncn(-c5ccsc5)c4n3)cc2c1	.	.	.	.	/	/
COc1cccc(-c2cc(C(=O)NCCCn3ccnc3)c3ccccc3n2)c1	7.2	.	.	.	.	.
CC(C)CCNC(=O)c1cc2c(s1)CS(=O)(=O)C2	6.5	.	.	.	.	.
COc1ccc(CN2CCC3(CCC(CNC(=O)C(C)C)O3)CC2)cc1 (stereo unspecified)	.	.	.	.	/	/
COc1ccc(CN2CCN(C3CCN(Cc4ccccc4)CC3)CC2)cc1OC	.	.	.	.	/	/
CCOC(=O)C1CCCN(c2c(NCCCN3CCN(CC)CC3)c(=O)c2=O)C1 (stereo unspecified)	.	.	.	.	/	/
COc1cc(OC)cc(-n2nc(C(=O)N3CCCCCC3)c3ccccc3c2=O)c1	.	.	.	.	/	/
CNc1oc(-c2cccs2)nc1S(=O)(=O)c1ccccc1	5.1	.	.	.	.	.
Cc1cccc(N(CCCN2C(=O)c3cccc4cccc(c34)C2=O)C(=O)c2cccs2)c1	5.7	.	.	.	.	.
Cc1cc(=O)[nH]c2nnc(SCc3ccc(Br)cc3)n12	.	.	.	.	/	/
COc1ccc(C)cc1NC(=O)N1CCC(CO)(CC2CCCCO2)CC1 (stereo unspecified)	.	.	.	.	/	/
CCOc1ccc(CNCc2c(C(=O)O)n(CC)c3cc(OC)ccc23)cc1	.	.	.	.	/	/
Cn1nnc2c(N3CCN(C(=O)COc4ccc5ccccc5c4)CC3)ncnc21	5.1	.	.	.	.	.
C=CCn1c(COc2cccc(C)c2C)n[nH]c1=S	5.0	.	.	.	.	.
CNC(=O)c1c(NC(=O)COc2cccc(C)c2C)sc2c1CCCC2	5.2	.	.	.	.	.
CC(C)c1cc(CNCc2c(C(=O)N3CCCC3)nc3sccn23)on1	.	.	.	.	/	/
COc1ccc2nccnc2c1[N+](=O)[O-]	12.9	.	.	.	.	.
CCCN(CCC)CCCNC(=O)c1nn(-c2ccc(OCC)cc2)c(=O)c2ccccc12	8.8	.	.	.	.	.
SMILES	GPR151 ag	MITF inh	TEAD-YAP inh	FBW7 act	GPR151 confirm	GPR119 counter
CC(C)c1nnc(NC(=O)c2cc(Cl)ccc2Cl)s1	5.1	.	.	.	.	.
Cc1ccc(-c2nnn(CC(=O)c3ccc4c(c3)OCCO4)n2)cc1	.	.	.	.	/	/
Cc1c(CCO)sc[n+]1CC(=O)OC1CC(C)CCC1C(C)C (stereo unspecified)	5.4	.	.	.	.	.
Cc1ccc(-n2c3c(cc(C(=O)Nc4ccc5c(c4)OCCO5)c2=O)C(=O)CCC3)cc1	5.0	.	.	.	.	.
CCN(CC)c1ccc(/C=N\NC(=O)c2ccc(O)cc2)cc1	.	.	.	.	/	/
O=C(CSc1nnc2sc3ccccc3n12)Nc1ccccc1	.	.	.	.	/	/
CCOC(=O)/C(C#N)=C/Nc1ccccc1NS(=O)(=O)c1ccc(C)c(C)c1	5.5	.	.	.	.	.
CC(Sc1n[nH]c(N)n1)C(=O)OC1CCCCC1 (stereo unspecified)	10.0	.	.	.	.	.
COc1ccccc1/C=C(\NC(=O)c1ccccc1)C(=O)Nc1cccc(C(C)=O)c1	5.8	.	.	.	.	.
COc1ccc(C(=O)Cn2c(CN3CCCCC3)nc3ccccc3c2=O)cc1	6.1	.	.	.	.	.
COc1ccc(NC(=O)Nc2nnc(SCc3ccc(F)cc3)s2)cc1	.	.	.	.	/	/
OC(COc1ccc2c(c1)OCO2)CN1CCN(c2ccccc2F)CC1 (stereo unspecified)	.	.	.	.	/	/
COc1cccc(NC(=O)NCc2nc(-c3ccncc3)n[nH]2)c1	.	.	.	.	/	/
CC(=O)Cn1c(=O)c2c(nc3n(-c4ccccc4C)c(C)cn23)n(C)c1=O	.	.	.	.	/	/
O=C1CCCN1CCn1cnc2c(NCCN3CCOCC3)nc(Nc3nccc4ccccc34)nc21	5.3	.	.	.	.	.
COc1cccc(/C=C2\SC(=S)N(CCC(=O)O)C2=O)c1O	.	.	.	.	/	/
CCCOc1ccc2c3c(c(=O)oc2c1)CCC3	7.9	.	.	.	.	.
Cc1cccc(-c2n[nH]c(=S)n2CC(=O)O)c1	7.2	.	.	.	.	.
CC[n+]1c(/C=C2\Sc3ccc(-c4ccccc4)cc3N2CCO)ccc2cc(OC)ccc21	13.9	.	91.1	.	.	.
O=C(CNCCCN1CCOCC1)Nc1ccccc1	.	.	.	.	/	/
N/C(Cc1ccc([N+](=O)[O-])cc1)=N\OC(=O)COc1ccc(Cl)cc1Br	.	.	.	.	/	/
COc1ccc(CN2CCN(Cc3cccc(F)c3)CC2CCO)cc1C (stereo unspecified)	.	.	.	.	/	/
Cc1cc(C)c(CN2CCC3(CCC(CNC(=O)c4ccn(C)n4)O3)CC2)cc1C (stereo unspecified)	.	.	.	.	/	/
Cc1cccc(-n2c(=S)[nH]c3c(c2=O)C2(CCCCC2)Cc2ccccc2-3)c1	.	.	.	.	/	/
O=C(NC(=O)c1ccc(Cn2cc(C(F)(F)F)ccc2=O)cc1)Nc1cccnc1	5.2	.	.	.	.	.
SMILES	GPR151 ag	MITF inh	TEAD-YAP inh	FBW7 act	GPR151 confirm	GPR119 counter
CCOC(=O)CN1C(=O)N[C@@H](c2cccc(C(F)(F)F)c2)C(C(C)=O)=C1C	10.0	.	/	.	.	.
COc1ccc(C#C[C@@H]2C=C[C@H](OC(C)=O)[C@@H](COC(C)=O)O2)cc1	9.3!	.	/	.	.	.
O=C(Nc1ccc(-c2cn[nH]c2)cc1OCCN1CCCC1)OCc1ccccc1	.	.	.	.	/	/
CCOC(=O)CSc1nnc(Nc2ccc(Cl)cc2)n1-c1ccc(Cl)cc1	.	.	.	.	/	/
OCCCNc1ccc2ncc(-c3ccc(F)c(Cl)c3)n2n1	.	.	.	.	/	/
COc1cc(CN2CCN(c3ccccn3)CC2)cc(Br)c1O	.	.	.	.	/	/
